Outcome and AC50 data for seven compounds are collected here from PubChem BioAssay (EPA / NIEHS).

Experiment [1] concerns the target human Retinoic Acid Receptor beta (RARb), RARB (gene 5915) (UniProt P10826). Kind of experiment: ATG_RARb_TRANS: Attagene TRANS-FACTORIAL HepG2 Assay for human Retinoic Acid Receptor beta (AID 2283004; active = hit-call score of the fitted dose curve at least 0.9, where 1 is the maximum). In outline: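 HepG2 cells were transiently transfected with GAL4-UAS reporter units that report activity of exogenous chimeric NR-Gal4 proteins, then exposed to compound for 24 h. Reporter mRNA was quantified by RT-PCR with capillary electrophoresis fluorescence, as gain of signal over DMSO.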

Experiment [2] can be described thus: BSK_3C_Proliferation: Cell Proliferation Assessment in the BioMAP Diversity Plus: 3C Assay (AID 2283006). Particulars: primary human endothelial cells (HUVEC). An outline of the steps:
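HUVEC, sub-confluent; 48 h chemical exposure; 10% TCA fix, 0.1% SRB stain, A560 total protein. Gain or loss of signal fitted both directions vs DMSO control.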

Experiment [3] in a line: BSK_3C_Vis: BioMAP Diversity Plus: 3C Assay for Morphology Visualization (AID 2283025).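 Also: fitted both ways so gain or loss versus DMSO counts.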 Particulars: primary human endothelial cells (HUVEC). An outline of the steps:
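HUVEC, 3C system; light microscopy of morphology at 24 h post-dose. Bidirectional fit vs DMSO baseline. Secondary readout, background-control function.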

Read-out in experiment [4]: Transforming growth factor beta 1 (TGFb1), TGFB1 (gene 7040)
The experiment can be described thus: BSK_BE3C_TGFb1: BioMAP Diversity Plus: BE3C Assay for Transforming growth factor beta 1 (TGFb1) Biomarker Activity (AID 2283036;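 also: TGF-b1 protein level measured by ELISA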). The following applies: primary human bronchial epithelial cells; actives raise or lower the signal. An outline of the steps:
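Read-out: ELISA for TGF-b1 in primary human bronchial epithelial cultures, 24 h post-dose. Bidirectional curve fitting vs DMSO control; gain or loss of signal both scored.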

Experiment [5] can be described thus: BSK_CASM3C_SRB: Viability Assessment in the BioMAP Diversity Plus: CASM3C Assay (AID 2283050). The following applies: primary human coronary artery smooth muscle cells.
Read-out in experiment [6]: Transforming growth factor beta 1 (TGFb1), TGFB1 (gene 7040)
Kind of experiment: BSK_KF3CT_TGFb1: BioMAP Diversity Plus: KF3CT Assay for Transforming growth factor beta 1 (TGFb1) Biomarker Activity (AID 2283072). Particulars: primary human keratinocytes with fibroblasts; actives raise or lower the signal. An outline of the steps: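 Read-out: ELISA for TGF-b1 in keratinocyte/foreskin fibroblast human skin co-culture, 24 h after dosing; bidirectional curve fit vs DMSO baseline; gain or loss of signal scored.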

Read-out in experiment [7]: CD40, CD40 (gene 958)
Kind of experiment: BSK_LPS_CD40: BioMAP Diversity Plus: LPS Assay for CD40 Biomarker Activity (AID 2283076). The following applies: primary human HUVEC with PBMC; actives raise or lower the signal. In outline: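 HUVEC plus PBMC co-culture stimulated with LPS; CD40 quantified by ELISA 24 h after compound dosing. Fitting was bidirectional relative to DMSO. SRB staining of parallel cultures flagged overt cytotoxicity.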

Read-out in experiment [8]: Tumor necrosis factor (Homo sapiens) (UniProt P01375)
The experiment can be described thus: BSK_LPS_TNFa: BioMAP Diversity Plus: LPS Assay for Tumour Necrosis Factor alpha (TNFa) Biomarker Activity (AID 2283085). Particulars: primary human HUVEC with PBMC; actives raise or lower the signal. In outline:
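HUVEC/PBMC co-culture, LPS-stimulated; 24 h post-dose; TNFa by ELISA; gain or loss of signal fitted bidirectionally vs DMSO baseline.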

Read-out in experiment [9]: Vascular cell adhesion molecule 1 (VCAM1), VCAM1 (gene 7412)
The experiment can be described thus: BSK_LPS_VCAM1: BioMAP Diversity Plus: LPS Assay for Vascular cell adhesion molecule 1 (VCAM1) Biomarker Activity (AID 2283086). Particulars: primary human HUVEC with PBMC; actives raise or lower the signal. In outline:
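ELISA read-out of VCAM-1 at 24 h post-dosing in an LPS-driven HUVEC/PBMC primary human co-culture; gain or loss of signal fitted bidirectionally against DMSO baseline. Cytotoxicity tracked in parallel cultures by SRB total-protein staining.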

Read-out in another experiment: CD38, CD38 (gene 952)
Kind of experiment: BSK_SAg_CD38: BioMAP Diversity Plus: SAg Assay for CD38 Biomarker Activity (AID 2283087). The following applies: primary human HUVEC with PBMC; actives raise or lower the signal. In outline: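 Measures CD38 on a human endothelial/PBMC co-culture driven by SEB and TSST-1, 24 h after compound exposure, using ELISA with fluorescence detection; DMSO defines baseline for bidirectional curve fitting.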

Read-out in experiment [10]: CD40, CD40 (gene 958)
Kind of experiment: BSK_SAg_CD40: BioMAP Diversity Plus: SAg Assay for CD40 Biomarker Activity (AID 2283088). The following applies: primary human HUVEC with PBMC; actives raise or lower the signal. In outline:
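HUVEC plus PBMC co-culture, superantigen-activated, with CD40 read by ELISA 24 h after dosing. Curves fitted in both directions against DMSO. Overt cytotoxicity checked by parallel SRB total-protein staining.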

Read-out in another experiment: CD69, CD69 (gene 969)
The experiment can be described thus: BSK_SAg_CD69: BioMAP Diversity Plus: SAg Assay for CD69 Biomarker Activity (AID 2283089).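 As to AC50: cell surface CD69 protein quantified by ELISA with fluorescence detection.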 The following applies: primary human HUVEC with PBMC; actives raise or lower the signal. An outline of the steps:
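Values derive from bidirectional fitting relative to DMSO vehicle. Cells: umbilical vein endothelium plus peripheral blood mononuclear cells, treated 24 h before fluorescent ELISA for CD69.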

Read-out in experiment [11]: Monocyte Chemoattractant Protein-1 (MCP1), CCL2 (gene 6347)
The experiment can be described thus: BSK_SAg_MCP1: BioMAP Diversity Plus: SAg Assay for Monocyte Chemoattractant Protein-1 (MCP1) Biomarker Activity (AID 2283090). Particulars: primary human HUVEC with PBMC; actives raise or lower the signal. In outline:
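Values derive from bidirectional fitting of ELISA-measured MCP1 against DMSO controls. Readings were taken 24 h after dosing human vascular endothelial cells co-cultured with peripheral blood mononuclear cells under superantigen stimulation.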

A short description of experiment [12]: BSK_SAg_Proliferation: Cell Proliferation Assessment in the BioMAP Diversity Plus: SAg Assay (AID 2283095).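 Also: relative cell number as total protein by SRB absorbance in sub-confluent culture.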 The following applies: primary human HUVEC with PBMC. An outline of the steps: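 HUVEC/PBMC co-culture, 96-well. TCA-fixed (10%), 0.1% SRB stain, A560 at 96 h. Protein content used as viability readout; bidirectional fitting vs DMSO control.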
Experiment [13] in a line: BSK_SAg_SRB: Viability Assessment in the BioMAP Diversity Plus: SAg Assay (AID 2283096).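 Also: cells read one day after compound addition; hits may be either gain or loss of signal compared with DMSO.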 The following applies: primary human HUVEC with PBMC. An outline of the steps:
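This overt-cytotoxicity endpoint quantifies protein in human endothelial/PBMC co-cultures at 24 h using SRB absorbance (560 nm) after trichloroacetic acid fixation. Values reflect signal change from the DMSO negative control, fitted bidirectionally.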

Read-out in experiment [14]: Secreted IgG (sIgG), gene 3500
The experiment can be described thus: BSK_BT_sIgG: BioMAP Diversity Plus: BT Assay for Secreted IgG (sIgG) Biomarker Activity (AID 2284226). The following applies: primary human B cells with PBMC. An outline of the steps:
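Human B cell/PBMC co-culture; compound exposure 24 h; sIgG by ELISA; gain-of-signal fit vs DMSO baseline.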

A short description of experiment [15]: BSK_BT_Bcell_Proliferation: Viability Assessment in the BioMAP Diversity Plus: BT Assay for B cell Proliferation (AID 2284227). The following applies: primary human B cells with PBMC. An outline of the steps:
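Using a human primary B cell–PBMC co-culture, the assay measures total protein by sulforhodamine B absorbance as a gauge of proliferation after 72 h. Analysis followed the positive fitting direction with DMSO as baseline.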

Read-out in experiment [16]: Interleukin 6 (IL6), IL6 (gene 3569)
The experiment can be described thus: BSK_BT_xIL6: BioMAP Diversity Plus: BT Assay for Interleukin 6 (IL6) Biomarker Activity (AID 2284228). Particulars: primary human B cells with PBMC. In outline: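 Human B cell/PBMC co-culture; secreted IL-6 quantified by Luminex xMAP 24 h after chemical dosing, fitted relative to DMSO. Parallel PBMC viability by Alamar Blue after 1 h pretreatment, 20 ng/mL SEB and TSST-1, 90 h incubation.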

Read-out in experiment [17]: Interleukin 17A (IL17A), IL17A (gene 3605)
Kind of experiment: BSK_BT_xIL17A: BioMAP Diversity Plus: BT Assay for Interleukin 17A (IL17A) Biomarker Activity (AID 2284229). Particulars: primary human B cells with PBMC. In outline:
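Co-culture of human B cells and PBMC, dosed for 24 h in 96-well format. Secreted IL-17A measured with Luminex xMAP; gain-direction fitting against DMSO as baseline.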

Read-out in experiment [18]: Vascular cell adhesion molecule 1 (VCAM1), VCAM1 (gene 7412)
The experiment can be described thus: BSK_MyoF_VCAM1: BioMAP Diversity Plus: MyoF Assay for Vascular cell adhesion molecule 1 (VCAM1) Biomarker Activity (AID 2284231). Particulars: primary human lung fibroblasts. An outline of the steps: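 Primary human lung fibroblasts (BioMAP MyoF system) dosed with chemical, VCAM-1 measured by ELISA 24 hours later. Fitted in the positive direction against DMSO; parallel SRB staining assessed cytotoxicity.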

“And” between values parts separate entries of the source, which are not always exact repeats. Equal values may be shown once. Results filed as inconclusive are left out. The source made the active and inactive calls. The calls were made as follows, unless noted: active = hit-call score of the fitted dose curve at least 0.9, where 1 is the maximum; inactive = score below 0.9.

A word on the AC50: it is the midpoint of the concentration-response curve, whichever way the signal moves.

Chain of human Retinoic Acid Receptor beta (RARb), RARB (gene 5915) (P10826 whole entry, looked up, the tested form may be a part): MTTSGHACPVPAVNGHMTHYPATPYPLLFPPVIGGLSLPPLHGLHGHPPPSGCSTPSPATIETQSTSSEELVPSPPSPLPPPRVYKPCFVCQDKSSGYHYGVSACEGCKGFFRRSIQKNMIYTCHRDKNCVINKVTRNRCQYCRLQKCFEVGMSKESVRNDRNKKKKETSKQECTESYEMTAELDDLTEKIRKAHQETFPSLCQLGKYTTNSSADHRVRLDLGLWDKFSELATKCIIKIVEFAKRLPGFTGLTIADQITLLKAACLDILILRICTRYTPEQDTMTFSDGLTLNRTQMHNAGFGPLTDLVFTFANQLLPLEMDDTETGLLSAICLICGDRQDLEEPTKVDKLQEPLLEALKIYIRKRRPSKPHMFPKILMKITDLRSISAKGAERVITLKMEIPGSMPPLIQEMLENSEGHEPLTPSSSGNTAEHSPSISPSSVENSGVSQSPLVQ
Chain of Tumor necrosis factor (Homo sapiens) (P01375 whole entry, looked up): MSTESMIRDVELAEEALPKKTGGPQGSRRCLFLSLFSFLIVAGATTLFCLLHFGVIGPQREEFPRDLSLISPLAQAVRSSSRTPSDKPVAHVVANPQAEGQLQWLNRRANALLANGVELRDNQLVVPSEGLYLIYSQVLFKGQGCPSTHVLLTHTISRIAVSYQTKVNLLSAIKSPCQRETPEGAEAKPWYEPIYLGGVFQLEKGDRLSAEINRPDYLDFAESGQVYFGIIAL

Turning to `CCCCCCC1CCC(=O)O1` (stereo unspecified), in [1], the compound was classed as inactive.

Regarding `Sc1nc2ccccc2s1`, the outcome is “inactive” in [2]; “inactive” in experiment [3]; “inactive” in experiment [4]; “inactive” in experiment [5]; “inactive” in [6]; “inactive” with CD40, CD40 (gene 958) [7]. In addition, the outcome is “inactive” in experiment [8]; “inactive” in experiment [9]; “inactive” with CD38, CD38 (gene 952); “inactive” with CD40, CD40 (gene 958) [10]; “inactive” with CD69, CD69 (gene 969); “inactive” in experiment [11]. Further, the outcome in experiment [12], in [13], in experiment [14], in [15], in experiment [16] and in [17] was inactive. Moreover, the result in experiment [18] was inactive.

For the compound `O=C(O)c1ccccc1C(=O)O`, in [1], the result was inactive.

As to `CCCCCCC(O)CCCCCCCCCCC(=O)OC` (stereo unspecified), the result in [1], in experiment [2], in [3], in [4], in experiment [5] and in experiment [6] was inactive. Also, the outcome with CD40, CD40 (gene 958) [7] is “inactive”; in [8], “inactive”; in experiment [9], “inactive”; with CD38, CD38 (gene 952), “inactive”; with CD40, CD40 (gene 958) [10], “inactive”; in the experiment with CD69, CD69 (gene 969), “inactive”. Moreover, the result in [11], in experiment [12], in experiment [13], in experiment [14], in experiment [15] and in experiment [16] was inactive. In addition, the outcome in experiment [17] and in [18] was inactive.

As to `CCC(C)=NO`, the compound was classed as inactive in experiment [1], in experiment [2], in experiment [3], in experiment [4], in experiment [5] and in [6]. Besides, the outcome with CD40, CD40 (gene 958) [7] is “inactive”; in experiment [8] it was “inactive”; in experiment [9], “inactive”; in the experiment with CD38, CD38 (gene 952), “inactive”; in the experiment with CD40, CD40 (gene 958) [10], “inactive”; with CD69, CD69 (gene 969) it was “inactive”. The outcome in experiment [11], in experiment [12] and in [13] was inactive.

`CN(C)Cc1cc(C(C)(C)C)c(O)c(C(C)(C)C)c1`: the outcome in experiment [2] is “inactive”; in experiment [5], “inactive”; with CD40, CD40 (gene 958) [7] it was “inactive”; in experiment [8] it was “inactive”; in experiment [9], “inactive”; in the experiment with CD38, CD38 (gene 952), “inactive”. Besides, the outcome with CD40, CD40 (gene 958) [10] is “inactive”; in experiment [11] it was “inactive”; in experiment [13], “inactive”. Further, the AC50 was 20 µM (active) and 15.4 µM (active) with CD69, CD69 (gene 969); 17.5 µM (active) and 20 µM (active) in experiment [12].

Consider `O=C(C(=O)c1ccccc1)c1ccccc1`, for which the outcome in experiment [2] was “inactive”; in experiment [3], “inactive”; in experiment [4] it was “inactive”; in [5] it was “inactive”; in experiment [6] it was “inactive”; with CD40, CD40 (gene 958) [7], “inactive”. Besides, the outcome in [8] is “inactive”; in [9], “inactive”; with CD38, CD38 (gene 952) it was “inactive”; in the experiment with CD40, CD40 (gene 958) [10] it was “inactive”; with CD69, CD69 (gene 969), “inactive”; in experiment [11] it was “inactive”. Besides, the outcome in experiment [12], in experiment [13], in [14], in [15], in experiment [16] and in experiment [17] was inactive. For the same compound, the outcome in experiment [18] was inactive.
